From PubChem BioAssay AID686978 (National Center for Advancing Translational Sciences (NCATS), 2013)
Values joined by “and” are separate entries in the source; they are usually repeats but may differ in a detail not shown here. Identical values can stand only once. Screen size: about 420,000 compounds; about 64,000 (15%) were called active. Not shown: some 27% with an inconclusive outcome. Calls follow the shape of the dose curve; as a rule, active = well fitted inhibition curve with a large enough effect; inconclusive = small, poorly fitted or top-dose-only effect; inactive = flat fitted curve, though single readings scatter. Only a sample is shown. Some structures have more than one record in an assay (separate samples or runs), and their calls can disagree.

assay: qHTS for Inhibitors of human tyrosyl-DNA phosphodiesterase 1 (TDP1): qHTS in cells in absence of CPT; settings: DT40 Tdp1-/- hTDP1 cells, no CPT, ATP luminescence, 48 h; activity change, negative = growth inhibition: at 46.2 µM (top of the series); also: nearly all actives have a fitted effect of over 55% in size
Procedure, shortened: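 No-CPT arm: Tdp1-/-;hTDP1 DT40 cells (400/well) plus compounds, incubated ≥48 hr at 37 °C. Readout CellTiter-Glo luminescence.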
% is scaled to controls: 0 for no effect and ±100 for the full control effect; potency is read from the fitted curve at half-maximal effect.

Compound | activity change, negative = growth inhibition | Potency
CCCCn1c(N)c(N(CC)C(=O)c2ccc(N(C)S(=O)(=O)c3ccc(C)cc3)cc2)c(=O)[nH]c1=O | -0.183% (inactive) | 
NC(=O)c1ccc(Nc2ccc3nonc3c2[N+](=O)[O-])cc1 | -0.787% (inactive) | 
O=C(NCc1nnc(SCC(=O)N2CCCc3ccccc32)o1)c1ccccc1F | 2.14% (inactive) | 
CC1(C)OC(=O)C(=CSc2ccc(C(C)(C)C)cc2)C(=O)O1 | -13.5% (inactive) | 
COc1ccccc1N1CCN(C(CNC(=O)C(=O)NCc2ccc(C)cc2)c2cccnc2)CC1 (stereo not given) |  | 2.06 µM (active)
CN1CCN(CCCCOc2cccc3ccccc23)CC1 |  | 16.4 µM (active)
O=C(C[C@H]1C(=O)N(c2ccc(F)c(F)c2)C[C@@H]1Cc1ccccc1)Nc1ccccc1 |  | inactive and 15.8 µM (active)
CCOc1ccc(N(C)S(=O)(=O)c2cnc[nH]2)cc1 | -8.49% (inactive) | 
[2H]C(CCOS(N)(=O)=O)c1ccccc1 (stereo not given) | -7.22% (inactive) | 
CCOC(=O)C1CCN(c2ncnc3c2c(-c2ccccc2)cn3-c2cccc(C)c2)CC1 |  | 23.1 µM (active)
COc1ccc(OC)c2c(N)c(C#N)c(C(F)(F)C(F)(F)F)nc12 | 3.02% (inactive) | 
CCOC(=O)c1ccc(NC(=O)c2c(N)n(C)c(=O)[nH]c2=O)cc1 | -0.401% (inactive) | 
CCCCN(C(=O)C1=NN(c2cc(C)ccc2C)C(=O)CC1)c1c(N)n(CCC)c(=O)[nH]c1=O | 21.6% (inactive) | 
Cc1ccc(C)c(-n2c(SCC(=O)O)nc3sc4c(c3c2=O)CCCC4)c1 | -16.6% (inactive) | 
O=C1c2cccc3cccc(c23)C(=O)N1CCCCCc1n[nH]c(=S)o1 | -12.8% (inactive) | 
CSc1ccc(/C=N/NC(=O)c2cccc(Cl)c2)cc1 | 6.76% (inactive) | 
CCc1nnc(NS(=O)(=O)c2ccc(NC(=S)NC(=O)/C=C/c3cccs3)cc2)s1 | 4.4% (inactive) | 
Cc1cccc(Nc2ccccc2C(=O)NCc2ccco2)c1C |  | 20.6 µM (active)
CCCc1ccc(C(O)c2ncc(-c3cccc(OC)c3)[nH]2)cc1 (stereo not given) |  | 20.6 µM (active)
Cc1c(CCC(=O)O)c(=O)oc2c(C)c(OCc3ccccc3Cl)ccc12 | -1.81% (inactive) | 
COCCCNC(=O)C1CC(=O)N(CCc2ccc(F)cc2)C1 (stereo not given) | 2.99% (inactive) | 
CCCC(=O)Nc1nnc(-c2ccccc2)o1 | -12.9% (inactive) | 
COc1ccc(N2C(=O)C3CCCN3C2c2cccc(OC)c2)cc1 (stereo not given) | 7.35% (inactive) | 
NC(=O)CSc1oc(-c2cccs2)nc1S(=O)(=O)c1ccccc1 | -1.42% (inactive) | 
Cc1ccc(Cn2ccc(NC(=O)C3C4CCC(C4)C3C(=O)O)n2)cc1 (stereo not given) | -23.8% (inactive) | 

Compound | activity change, negative = growth inhibition | Potency
COC(=O)[C@@H](NC(=O)Nc1cc(Cl)ccc1C)C(C)C | -2.95% (inactive) | 
CC(C)(C)c1ccc(C(=O)N2CCC(C(=O)N3CCCCC3)CC2)cc1 | -24.3% (inactive) | 
CS(=O)(=O)N1CCc2cc(C(=O)Nc3ccccc3)ccc21 | -3.41% (inactive) | 
O=C(OCc1nnc(-c2ccccc2)o1)c1cc(=O)[nH]c2ccccc12 | -9.31% (inactive) | 
O=C(CC(c1ccccc1)c1ccccc1)NCC(O)c1ccc([N+](=O)[O-])cc1 (stereo not given) | -29.9% (inactive) | 
CN(C)CCNC(=O)/C(=C/c1cccc([N+](=O)[O-])c1)NC(=O)c1ccccc1 | 2.73% (inactive) | 
CCOCCCn1c(SCC(=O)Nc2ccc(CC)cc2)nc2ccccc2c1=O |  | 13 µM (active)
C=CCN1C(=O)C2(OCCCO2)c2cccc(Cl)c21 | 10.2% (inactive) | 
CN(c1ccccn1)c1ncnc2[nH]ncc12 | 18.8% (inactive) | 
COc1ccccc1C1/C(=C(/O)c2ccc(OC(C)C)cc2)C(=O)C(=O)N1c1cc(C)on1 (stereo not given) | -14.2% (inactive) | 
Cn1c2ccccc2n2c(=O)c(=O)n(CC(=O)c3ccc(F)cc3)nc12 | 1.31% (inactive) | 
C=CCN(CC=C)S(=O)(=O)c1ccc(C(=O)Nc2sc3c(c2C(N)=O)CCCCC3)cc1 |  | 13 µM (active)
COCCNC(=O)COc1ccc(C)c(C)c1 | -9.12% (inactive) | 
CC(C)C1C2=C(CC(C)(C)CC2=O)ON1c1ccccc1 (stereo not given) |  | 11.2 µM (active)
CCn1cc(C(=O)OCC(=O)Nc2cccc(C)c2)c(=O)c2ccc(C)nc21 | -0.576% (inactive) | 
Cc1cccc(OCC(=O)Nc2ccc(NC(=O)c3ccco3)c(C)c2)c1 |  | 16.4 µM (active)
O=S(=O)(NCCc1ccc(Cl)cc1)c1cccs1 | -21.2% (inactive) | 
Cn1c(=O)n(C)c2cc(NS(=O)(=O)c3ccc(F)cc3)ccc21 | -75.4% (inactive) | 
COc1cc(CO)ccc1OCC(=O)Nc1cccc2ccccc12 | -4.31% (inactive) | 
Cc1ccc(/C=N/NC(=S)Nc2cccc(S(=O)(=O)N(C)C)c2)o1 |  | 2.59 µM (active)
O=[N+]([O-])c1ccc(C=Nc2ccc(Cl)cc2Cl)s1 |  | 13 µM (active)
Cc1occc1C(=O)Nc1cccc(Cn2cccn2)c1 | -25.6% (inactive) | 
O=C(COc1ccc(Cl)cc1)NCCSc1ccccc1 | -24.2% (inactive) | 
O=C(C(=O)N1CCOc2ccc(CN3CCN(Cc4ccccn4)CC3)cc2C1)c1ccccc1 | -22.4% (inactive) | 
CC(=O)Nc1c2c(nn1-c1ccc(C)cc1C)CS(=O)C2 (stereo not given) | -7.3% (inactive) | 

Compound | activity change, negative = growth inhibition | Potency
O/N=C(\c1ccc2c(c1)OCCO2)C1CCCCC1 | -17.4% (inactive) | 
CCCCCC(=O)N1CCN(S(=O)(=O)c2ccc3c(c2)OCCCO3)CC1 | -29% (inactive) | 
Oc1ccc(N2CCN(C(=S)NCc3ccccc3)CC2)cc1 |  | 13 µM (active)
COc1cc([N+](=O)[O-])ccc1NC(=O)COC(=O)CCOc1ccc(C)cc1 |  | 6.51 µM (active)
CC1CCc2sc3nc(N4CCN(CCO)CC4)n4ncnc4c3c2C1 (stereo not given) | -12% (inactive) | 
Cc1nc(NCc2ccccc2)c(C(N)=O)c2c1COC(C)(C)C2 | -11.4% (inactive) | 
Cc1occc1C(=O)NNC(=S)NCC(C)C | -1.82% (inactive) | 
Nc1ncc(CN2CCCC(C(=O)Nc3ccc(-c4ccco4)cc3)C2)cn1 (stereo not given) | 2.56% (inactive) | 
Cc1ccc(S(=O)(=O)N2[C@@H](c3cccc4ccccc34)C(C(=O)O)=C[C@H]2C(C)(C)C)cc1 | 5.31% (inactive) | 
CC1(C(=O)NS(=O)(=O)c2cccc(F)c2)CCN1C(=O)Cc1cc(F)ccc1F (stereo not given) | 8.26% (inactive) | 
CC(C)(CNC(=O)c1cc(=O)[nH]c2ccccc12)N1CCOCC1 | -4.44% (inactive) | 
COC(=O)c1ccc(C(=O)OC)c(NC(=S)N2CCCCC2)c1 | 0.473% (inactive) | 
Cc1cccc2cc(CN(C(=O)c3cccs3)c3ccccc3)c(=O)[nH]c12 | -20.8% (inactive) | 
CCCOC(=O)c1c(NC(=O)c2cc3nc(-c4ccc(OC)cc4)cc(C(F)(F)F)n3n2)sc2c1CCCC2 | -3.89% (inactive) | 
Oc1c(Br)cccc1/C=N/Nc1c(F)c(F)c(F)c(F)c1F |  | 20.6 µM (active)
Cc1ccc(S(=O)(=O)NC2CCCCCC2)cc1 | -3.72% (inactive) | 
C[C@@H]1CN([C@H](C)CO)C(=O)c2cc(NC(=O)NC3CCCCC3)ccc2O[C@H]1CN(C)S(C)(=O)=O | 1.34% (inactive) | 
Cc1cc(Nc2ccc(Br)cc2F)n2ncnc2n1 |  | inactive
Cc1cc2nc(-c3ccc(NC(=O)c4cc5ccccc5o4)cc3)oc2cc1C | -3.82% (inactive) | 
CC(C)Oc1ccc(Cc2n[nH]c(=S)n2Cc2ccccc2)cc1Cl | -21.3% (inactive) | 
COc1ccc(-c2cn3nc(N4CCC(C(=O)Nc5cccc(C)c5C)CC4)sc3n2)cc1 |  | 11.6 µM (active)
COc1ccc(Cn2c(=O)[nH]c3cc(C(=O)N4CCN(C(=O)c5ccco5)CC4)ccc3c2=O)cc1 |  | 11.2 µM (active)
CC1COc2ccccc2N1C(=O)c1cccnc1Cl (stereo not given) | -1.42% (inactive) | 
COc1ccc(C2c3c(oc4ccccc4c3=O)C(=O)N2Cc2ccc3c(c2)OCO3)cc1 (stereo not given) | -15.1% (inactive) | 
CCOc1ccc(-c2n[nH]c3c2C(c2ccccc2OC)N(c2ccc(Br)cc2)C3=O)cc1 (stereo not given) |  | 14.6 µM (active)

Compound | activity change, negative = growth inhibition | Potency
CCc1ccc(N2CC(O)=C(c3nc4ccccc4c(=O)[nH]3)C2=N)cc1 |  | 14.6 µM (active)
C[C@H](CO)N1C[C@H](C)[C@@H](CN(C)C(=O)NC2CCCCC2)Oc2ccc(NC(=O)c3ccncc3)cc2C1=O | 3.93% (inactive) | 
Cc1cc(NS(=O)(=O)c2ccc(NC(=O)c3cccnc3)cc2)nc(C)n1 |  | inactive
CCC(=O)/C(=C(/O)c1ccccc1)c1nc2ccccc2[nH]1 | -0.407% (inactive) | 
Cc1ccc(/C=N/NC(=O)Cn2nc(C)c(Br)c2C)o1 | 0.967% (inactive) | 
Cc1cccc(OC(=O)c2sc3ncn(C)c(=O)c3c2C)c1 | -8.1% (inactive) | 
O=C(Nc1ccccc1Cl)NC1(C(=O)N2CCOCC2)CCCCC1 | -7.24% (inactive) | 
Cc1ccc(NC(=O)N2CCC(C(=O)NCc3ccc(F)cc3)CC2)cc1 | -21.1% (inactive) | 
Cc1cccc(OCC(=O)OCC(=O)Nc2ccc(Cl)cn2)c1 | -2.9% (inactive) | 
CCCCCC(O)c1cccc(OCc2ccc3ccccc3n2)c1 (stereo not given) | -7.93% [at 4.12 µM] (inactive) | 
Cc1c(CN2CCCCC2)c(O)n(CCO)c(=O)c1C#N | 3.18% (inactive) | 
CCCNC(=O)c1c(N)n(-c2ccc(S(N)(=O)=O)cc2)c2nc3ccccc3nc12 | -11.3% (inactive) | 
CN1/C(=C\C=C2\N=C(c3ccc(F)cc3)OC2=O)C(C)(C)c2ccccc21 |  | 23.1 µM (active)
COc1ccccc1N1CCN(C(=O)c2ccc(NC3=NC4CS(=O)(=O)CC4S3)cc2)CC1 (stereo not given) | -10.6% (inactive) | 
COc1ccc(C2(C#N)CCC(C(=O)O)CC2)cc1OC1CCCC1 (stereo not given) | -28.1% (inactive) | 
Cc1nc(N)c(Br)c(C)c1Br | -49.5% (inactive) | 
O=C(c1ccc(C(F)(F)F)cc1)N1CCC(c2nc(-c3ccc(S(=O)(=O)N4CCCC4)cc3)no2)CC1 |  | 18.4 µM (active)
Cc1cc(=O)n(C)c(=O)n1CCCNc1ccccc1 | -23.9% (inactive) | 
CCOC(=O)C1CCN(C(=O)Cn2cc(C#N)c3ccccc32)CC1 | -11.5% (inactive) | 
CC(C)(C)NC(=O)CN1CCC(NC(=O)C23CC4CC(CC(C4)C2)C3)CC1 | -4.57% (inactive) | 
CCCCn1c(N)c(N(CCOC)C(=O)CSCC(=O)Nc2cccc(C)c2)c(=O)[nH]c1=O | -0.682% (inactive) | 
O=C(NCCc1ccccn1)c1cc(-c2ccc(Cl)cc2)nc2ccccc12 |  | 18.4 µM (active)
CC(C)(C)NC(=O)Cn1cnc2cc([N+](=O)[O-])ccc2c1=O | 1.61% (inactive) | 
CN(C(=O)CN1C(=O)NC(C)(CCc2ccccc2)C1=O)c1ccccc1 (stereo not given) | -13% (inactive) | 
O=C(Nc1ccccn1)C1CCN(S(=O)(=O)c2ccccc2)CC1 | -16.5% (inactive) | 
